Hits are enriched below; roughly 6.1% of the tested compounds scored in any of these assays.
D1 ag: human D1 receptor agonism; P21728; HEK293 T-REx D1 cells, calcium flux, agonist mode; activation, % at 2 µM; actives 1% (n = 360,000); in the data active means activation above about 30%; further: 0% is about no effect
Target sequence (P21728 whole entry, looked up): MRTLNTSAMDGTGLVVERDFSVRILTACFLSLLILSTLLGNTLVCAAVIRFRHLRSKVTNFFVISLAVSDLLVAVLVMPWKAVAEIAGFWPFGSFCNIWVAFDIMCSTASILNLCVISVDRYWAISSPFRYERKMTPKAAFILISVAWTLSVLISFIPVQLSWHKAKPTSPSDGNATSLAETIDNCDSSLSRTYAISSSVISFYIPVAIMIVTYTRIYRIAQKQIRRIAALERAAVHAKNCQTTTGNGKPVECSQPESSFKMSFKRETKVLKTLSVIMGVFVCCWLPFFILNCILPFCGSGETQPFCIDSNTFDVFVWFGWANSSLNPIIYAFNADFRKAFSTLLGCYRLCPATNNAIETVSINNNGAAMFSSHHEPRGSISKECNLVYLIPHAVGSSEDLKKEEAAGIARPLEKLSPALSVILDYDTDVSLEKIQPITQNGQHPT
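Agonism was scored from calcium flux recorded over 180 s (1 read/s) after pintool compound addition, following a 10-cycle baseline. Cells were inducible force-coupled HEK293 TREx D1, plated overnight at 30 C and loaded with no-wash calcium dye.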
D1 antag: antagonists of human D1 dopamine receptor | actives 3.2% (n = 360,000) | activity change, negative = inhibition, % at 10 µM | HEK293 TREx D1 cells, calcium flux, dopamine EC80; stronger effect = lower value | AID 504652; in the data active means activity change below about -30%; further: on the % scale 0 is the no-effect control and ±100 the full control effect
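Antagonism measured as reduced calcium response to an EC80 dopamine addition following 180 s compound pre-read; cells were inducible HEK293 Trex D1 plated overnight at 30 C, read kinetically at 1 cycle/sec.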
DRD3 agonist: D3 dopamine receptor (human) agonism; D3R DiscoveRx beta-arrestin cells, luminescence, 90 min; max activation, %; actives 0.58% (n = 410,000); AID 652048; in the data active means max activation above about 30%; further: 0% is about no effect
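Agonist-mode cell screen: cells plated at 1500/well and incubated overnight at 37 °C, then exposed to library compounds for 90 min at 37 °C. Detection reagent was added for 30–60 min at room temperature, and luminescence was read.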
DRD3 antagonist: D3 dopamine receptor (human) antagonism. AID 652054. P35462. max response, negative = inhibition, %. D3R cells, DiscoveRx beta-arrestin luminescence, antagonist mode; stronger effect = lower value. actives 2.5% (n = 360,000); in the data active means max response below about -50%; inconclusive means no clear call, values can overlap the other calls; further: on the % scale 0 is the no-effect control and ±100 the full control effect
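Cells expressing the human receptor were seeded at 1500 cells/well, incubated overnight at 37 degrees C in 5% CO2, then exposed to library compounds with dopamine controls for 90 minutes at 37 degrees C before luminescent detection.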
D1 potentiator: human D1 dopamine receptor positive modulation; P21728; HEK293 TREx D1 cells, calcium flux, dopamine EC20 potentiation; potentiation, % at 10 µM; actives 0.036% (n = 360,000); AID 504651; in the data active means potentiation above about 30%; further: 0% is about no effect
* marks the source's active call; other numbers are inactive results; ? = inconclusive; nt = no result shown.

SMILES	D1 ag	D1 antag	DRD3 agonist	DRD3 antagonist	D1 potentiator
Brc1ccc(C2=CC(c3cccs3)n3ncnc3N2)cc1 (centres undefined)	59.7*	8.1	-0.8	?	1.1
Cc1ccc2onc(CC(=O)Nc3cc(F)ccc3F)c2c1	-1.4	-81.3*	2.2	nt	-3.0
Cc1ccccc1OCC(=O)OCC(=O)c1ccc(OCc2ccccc2)cc1	54.6*	16.3	2.5	-2.5	-3.8
C=CCc1cc(Cl)ccc1OCCNCCOC	19.0	-8.2	-11.6	-55.5*	-5.3
CC(C)(C)c1cc(NCCCn2ccnc2)n2ncc(-c3ccc(Cl)cc3)c2n1	2.0	3.7	9.1	14.3	-0.2
Nc1nonc1-n1nnc(C(=O)N/N=C/c2ccoc2)c1-c1ccccc1	35.4*	17.4	-2.4	0.4	-7.0
Fc1ccc(CN2CC[C@H]3C=CCc4cccc(c43)C2)cc1	0.5	-9.2	-60.3	-52.9*	-4.6
COc1cc(C)c(C)cc1S(=O)(=O)N1CCN(Cc2ccc3c(c2)OCO3)CC1	2.8	-0.9	-16.2	-54.5*	4.2
Cc1ccc(CNC(=O)C2CCC(=O)N2Cc2ccc(C)cc2)cc1 (centres undefined)	0.9	-40.2*	-12.9	-16.4	-4.1
CN(Cc1nc2ccccc2c(=O)[nH]1)C(=O)c1cccc(S(=O)(=O)N2CCCCCC2)c1	-0.5	3.8	2.2	12.0	-4.2
COc1ccc(NC(=O)CN(C)C(=O)/C=C/c2cn(-c3ccccc3)nc2-c2ccc(C)cc2)cc1	2.6	-7.6	-1.9	-55.2*	0.1
Cc1c(CCNC(=O)c2ccco2)sc2nc(-c3ccc(F)cc3)nn12	8.1	nt	7.1	nt	-3.2
O=C(Nc1ccccc1)N1CCC(c2ccccc2)C1 (centres undefined)	3.4	-7.3	-1.5	-8.4	-10.4
O=C1CN(N=Cc2ccco2)C(=O)N1	nt	nt	-0.3	7.0	nt
Cc1cc(C)c2oc(-c3cccc(NC(=O)c4ccc(F)cc4)c3)nc2c1	2.4	-1.2	-5.3	0.0	0.1
Cn1c(=O)[nH]c(=O)c2c1nc([N+](=O)[O-])n2Cc1ccccc1	1.6	25.8	-27.2	-81.7*	4.6
CC(C)c1ccc(C(C)NC(=O)C2CCCC2)cc1 (centres undefined)	12.5	29.7	31.0*	-4.2	-3.3
Cc1cnc(C)c(Nc2nc(C(N)Cc3ccc(C(F)(F)F)cc3)cs2)n1 (centres undefined)	nt	nt	-4.6	6.7	nt
CCCCN(C)CCNC(=O)c1c2c(nc3ccccc13)C(=O)N(C1CCCCC1)C2	0.5	1.7	-6.4	nt	0.3
COc1ccccc1NC(=O)CSc1nnc2c(n1)[nH]c1ccccc12	1.3	10.7	-12.9	nt	-4.2
CNC(=O)c1c(NC(=O)c2ccc(S(=O)(=O)N3CC(C)OC(C)C3)cc2)sc2c1CCN(C(C)C)C2 (centres undefined)	6.0	12.8	-5.8	-25.6	-5.3
CC(C)C[C@@H](CN1CCC[C@H]1CN1C(=O)C(=O)NC[C@@H]1Cc1ccc(O)cc1)N1C[C@H](Cc2ccccc2)N(CC2CCCCCC2)C(=O)C1=O	nt	nt	-7.2	-2.3	nt
O=C1C=CC(=O)N1Cc1ccncc1	nt	nt	9.1	-7.6	nt
CCCCN(CC)CCCNC(=O)c1ccc2c(c1)NC(=O)CN2C	-1.8	2.1	-8.0	nt	-1.1
COc1ccc(OC)c(-c2cc(C(=O)Nc3c(C)nn(Cc4ccc(Cl)cc4)c3C)no2)c1	3.6	6.8	41.0*	16.4	3.5
SMILES	D1 ag	D1 antag	DRD3 agonist	DRD3 antagonist	D1 potentiator
COc1cc(CC(=O)OCC(=O)c2c[nH]c3ccccc23)cc(OC)c1OC	10.0	3.3	-0.3	-5.6	nt
CCOc1ccccc1NC(=O)CSc1nccn1Cc1ccc(F)cc1	0.4	-14.1	0.2	nt	-4.1
CCOC(=O)c1ccccc1Nc1cc(C)nc2nc(-c3ccco3)nn12	74.0*	-31.9*	9.4	nt	2.2
O=C(CCN1CCN(Cc2ccccc2)CC1)NNC(=O)c1ccc(Cl)c(Cl)c1	nt	nt	1.4	?	nt
COC(=O)C1CN(C(=O)C(C)Oc2ccc(C)c(C)c2)c2ccccc2O1 (centres undefined)	0.8	-2.8	0.1	4.0	2.0
Cc1ccc2c(c1)NC(=O)C(CC(=O)Nc1ccc(CN3CCC(C)CC3)cc1)O2 (centres undefined)	5.9	23.9	-9.4	-60.6*	nt
Cc1cccc(NC(=O)C2CCN(c3nc4ccccc4[nH]3)CC2)c1C	0.9	-1.7	-1.5	nt	-1.2
S=C(Nc1cccc(Cl)c1)NC1CC2CCCC(C1)N2C1CCCC1 (centres undefined)	9.9	-9.6	2.4	-29.2	-11.3
CCCCC(=O)Nc1cccc(NC(=O)c2ccccc2Br)c1	-0.3	0.4	1.4	-61.1*	-9.5
Cc1ccc(S(=O)(=O)CCC(=O)N2CCN(c3ccc(Cl)cc3)CC2)cc1	-1.1	8.8	32.1*	13.2	-7.0
Cc1cccc(NC(=O)c2sc3nc(-c4ccccc4)cn3c2C)n1	10.9	-14.8	16.8	12.1	-2.5
CC1(C(=O)NS(=O)(=O)C2CC2)CCN(C(=O)c2ccc3ccccc3n2)C1 (centres undefined)	nt	nt	-2.1	0.0	nt
O=c1[nH]c(=O)c2[nH]c(=O)n(-c3ccccc3)c2[nH]1	nt	nt	-2.5	-14.2	nt
Cn1cccc1/C=C1\CCC/C(=C\c2cccn2C)C1=O	138.6*	-32.0*	5.8	-25.9	4.5
CC1=NN(c2ccccc2)C(=O)/C1=C\C=C1\N(C)c2ccccc2C1(C)C	44.1*	-32.4*	-3.8	-23.1	-2.6
CN1C2CCC1/C(=C/c1cccn1C)C(=O)/C2=C\c1cccn1C	187.3*	-6.1	0.4	-2.7	-3.8
Nc1nc2c(ncn2[C@@H]2O[C@H](CNS(=O)(=O)c3cccnc3)[C@@H](O)[C@H]2O)c(=O)[nH]1	nt	nt	10.0	4.7	nt
O=C(c1ccccc1)N1CCN(Cc2ccccc2)CC1	0.1	-53.5*	-31.8	?	-5.0
O=C(NCCCN1CCN(c2cccc(Cl)c2)CC1)C1(S(=O)(=O)c2ccc(Cl)cc2)CC1	3.0	6.2	11.1	-56.5*	-7.5
CCCCCCn1cc(C(=O)O)c(=O)c2ccccc21	-0.3	-1.3	2.1	-62.5*	-1.9
CC(=NNC(=S)Nc1ccccc1)c1ccccn1	nt	nt	1.4	49.3	nt
Cc1cc(C(=O)Nc2ncn[nH]2)ccc1[N+](=O)[O-]	3.5	1.9	34.1*	-10.0	-3.5
CCNC(=S)Nc1ccc(Cl)c([N+](=O)[O-])c1	20.0	-39.4*	-0.3	3.4	-6.8
NC(=O)c1cc2cc(Cl)ccc2oc1=Nc1cccc(C(F)(F)F)c1	-3.6	-32.7*	1.1	-2.1	-4.4
CCOC(=O)c1sc2ncn(CC(=O)Nc3cccc(C)c3)c(=O)c2c1C	2.3	-35.1*	-15.7	nt	2.5
Cc1ccc(C2Nc3cccc4cccc(c34)N2)s1	3.5	7.9	-2.8	-60.6*	-1.6
Cc1ccc(CNC(=O)COc2ccc(S(=O)(=O)N3CCCC3)cc2)cc1	-1.2	42.4	-1.5	-5.3	-5.2
CCOc1ccc(C(=O)N/N=C(\c2ccccc2)c2ccccn2)cc1	1.5	-33.4*	-8.2	-9.0	-5.4
